Cycloheximide cs: affects cycloheximide protein synthesis inhibition readout, counter-screen | cell reporter, cycloheximide protein synthesis inhibition counterscreen | max response, % | 12% of 300,000 active | AID 2314; in the data active = max response mostly above about 13%, no sharp cut-off; inactive = mostly below about 14%; note: read at 38.3 µM for the half of the compounds with a filed dose; 0% is about no effect
Shiga inhibitor: inhibitors of Shiga toxin in Vero cells; Vero cells, Shiga toxin protein synthesis inhibition reporter; 9.2% of 290,000 active; inhibition, % at 38.7 µM; in the data active = inhibition mostly above about 28%, no sharp cut-off; inactive = mostly below about 43%; note: 0% is about no effect
LmPK inhibitor: inhibitors of Leishmania mexicana pyruvate kinase. Q27686. purified LmPK, Kinase-Glo ATP luminescence, 1 h. Potency, µM (highest dose often 57.5 µM), for inactives: top-dose activity change, negative = inhibition, usual class: inhibitors. 0.37% of 290,000 active. AID 1721; note: potency is the fitted concentration of half-maximal effect; % is set by controls: 0 for no effect and ±100 for the full control effect
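Screened at intermediate enzyme activity to detect both inhibitors and activators: LmPK at 0.1 nM, with a 0.5 nM enzyme column as activation reference. PEP 0.5 mM, ADP 0.1 mM; ATP detected by luminescence after 1 h.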
RE007 growth inh: less growth of the S. pombe RE007 Vpr strain | S. pombe RE007 Vpr strain, BacTiter-Glo ATP luminescence, 24 h | AID 651644 | 0.21% of 360,000 active | Potency, µM (titrated, usually from 92.2 µM), for inactives: at the top dose activity change, negative = less growth, most hits filed as inhibitors; active = well fitted falling curve with a large enough effect; inconclusive = small, poorly fitted or top-dose-only effect; inactive = no such curve, though single readings can be large or run the other way; note: potency is the fitted concentration of half-maximal effect; % is set by controls: 0 for no effect and ±100 for the full control effect; nearly all actives have a fitted effect of over 50% in size
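Fission yeast strain RE007, carrying one chromosomally integrated HIV-1 vpr copy, was seeded at OD 0.01 in PMG+AL medium with 23 nL pinned compound. After 24 h at 30 °C and 99% humidity, viability was read by BacTiter-Glo luminescence.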
TbPYK inhibitor: T. brucei pyruvate kinase inhibition; TbPYK enzyme, Kinase-Glo Plus ATP luminescence, 45 min; Q57TT1; Potency, µM (highest dose often 76.8 µM), for the others: top-dose activity, negative = inhibition, actives largely listed as inhibitors; 0.12% of 410,000 active; note: potency is the fitted concentration of half-maximal effect; % is set by controls: 0 for no effect and ±100 for the full control effect; nearly all actives have a fitted effect of over 50% in size
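TbPYK + substrate in 50 mM TEA pH 7.2, 100 mM KCl, 10 mM MgCl2, 0.05% BSA, 0.01% Tween-20; cpd pinned; ADP 130 uM final; 45 min RT; Kinase-Glo Plus 10 min; luminescence endpoint.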
FBPA Giardia inh: inhibitors of Giardia lamblia fructose-1,6-bisphosphate aldolase | purified Giardia FBPA | AID 2451 | Potency, µM (doses to about 59.6 µM), for the others: top-dose activity, negative = inhibition, usual class: inhibitors | 0.71% of 290,000 active; note: potency is the fitted concentration of half-maximal effect; % is set by controls: 0 for no effect and ±100 for the full control effect; nearly all actives have a fitted effect of over 55% in size
Target sequence (A8B2U2 whole entry, looked up): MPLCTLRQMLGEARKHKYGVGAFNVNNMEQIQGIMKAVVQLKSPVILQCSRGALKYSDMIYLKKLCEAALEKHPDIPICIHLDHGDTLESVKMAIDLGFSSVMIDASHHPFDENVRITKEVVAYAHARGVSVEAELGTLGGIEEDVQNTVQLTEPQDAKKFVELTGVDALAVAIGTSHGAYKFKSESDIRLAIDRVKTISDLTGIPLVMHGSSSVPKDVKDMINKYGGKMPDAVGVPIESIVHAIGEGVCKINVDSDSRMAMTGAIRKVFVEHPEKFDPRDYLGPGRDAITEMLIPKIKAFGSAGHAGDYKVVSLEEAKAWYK
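40 nM FBPA preincubated 10 min at RT with compound (up to 57.5 uM final), then substrate plus GAPDH/TPI/NAD/arsenate coupling and diaphorase/resazurin added. Fluorescence read after 20 min at RT, 525/598 nm.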
An asterisk follows results filed as active; ? = inconclusive; . = no result shown; + = active, no number. This is one part of a sample in which hits are shown more often than they occur. Unless noted, calls come from the whole dose curve; as a rule, active = well fitted curve in the direction sought with a large enough effect; inconclusive = small, poorly fitted or top-dose-only effect, or another doubt; inactive = no such curve, though single readings can be large; an effect the other way counts as inactive or inconclusive.

SMILES | Cycloheximide cs | Shiga inhibitor | LmPK inhibitor | RE007 growth inh | TbPYK inhibitor | FBPA Giardia inh
O=C1C(=O)c2cccc3cccc1c23 | -1 | -3 | 9% | ? | -9% | ?
COc1ccc(-n2c(/C=C/c3cccc4ccccc34)nc3ccccc3c2=O)cc1Cl | . | . | . | . | 1% | .
Cc1ccc(Cn2c(C(=O)Nc3ccc(Cl)cc3)cc3sccc32)cc1 | . | . | . | . | -2% | .
COc1ccccc1CNC(=O)C(=O)c1cn(CC(=O)N2CCOCC2)c2ccccc12 | 9 | 29 | -9% | 5% | -13% | .
CC(C)C(=O)Nc1nc(-c2ccccc2)ns1 | 48* | 96* | -2% | -30% | -7% | -16%
CCCCOc1ccc(CN2CCC(O)CC2)cc1 | 37* | 91* | 0% | -13% | 6% | ?
COc1c(C)cccc1C(=O)Nc1ccc(N2CCN(S(C)(=O)=O)CC2)cc1 | 35* | 96* | 0% | 3% | 2% | -3%
COc1ccc2cc3cc(C(=O)N(C)C4CCCCC4)oc3nc2c1 | 30* | 77* | -11% | -6% | -9% | .
CC(=O)N1c2ccc(S(=O)(=O)N3CCCCCC3)cc2CC1C(=O)NCc1ccccc1 (centres undefined) | . | . | . | . | -5% | .
Cc1ccc(O)c(NC(=O)c2noc3c2CCCC3)c1 | . | . | . | . | -2% | .
CN(CC(=O)Nc1ccc(F)cc1)C(=O)COC(=O)c1cc(Br)c(Br)s1 | . | . | . | -13% | 0% | .
Brc1ccsc1/C=N/Nc1ccccc1 | . | . | . | 21% | -3% | .
COc1ccc(NC(=O)CCc2c(C)nc3c(-c4ccccc4)c(C)nn3c2C)cc1Cl | . | . | . | . | 1% | .
CC(C)CSc1nnc2c3ccccc3n(C)c2n1 | 34* | . | -1% | -13% | 0% | 6%
CC(Oc1cccc(Cl)c1)C(=O)Nc1nc(-c2ccccn2)cs1 (centres undefined) | . | . | . | 45µM* | -5% | .
CC(=O)Nc1cccc(C(=O)NC2CCCc3c2cnn3-c2cc(C)cc(C)c2)c1 (centres undefined) | 25* | 24 | 7% | 1% | 1% | 10%
N#CCc1ccc(OC(=O)c2cccnc2Cl)cc1 | . | . | . | -9% | -3% | .
CCCCn1nnc(N(C(=O)c2cccs2)C(=O)c2cccs2)n1 | 37* | 86* | -5% | -27% | -10% | 1%
Cc1ccc(CNc2ncc(-c3ccccc3)n2C)o1 | 25* | 20 | -2% | -30% | 20% | ?
CCn1ncc(Br)c1C(=O)Nc1cc(C(=O)OC)ccc1C(=O)OC | 15* | 37* | -1% | 1% | 10% | -9%
COc1ccc2c(c1)cc(C(O)c1ccccn1)n2S(=O)(=O)c1ccccc1 (centres undefined) | 19* | 41* | -3% | 0% | 1% | -20%
CC(C)c1ccc(/C=C/C(=O)NC2CCCCC2)cc1 | 13 | 14 | -1% | -7% | -3% | 2%
Cc1ccsc1/C=C1\CCc2ccccc2C1=O | 41* | 26 | ? | 13µM* | ? | -3%
Cc1ccc(-n2ncc3c2CCCC3NC(=O)CCc2cnn(C)c2)cc1C (centres undefined) | 6 | 11 | -4% | 8% | 3% | .
Cc1cc(C)cc(OCC(=O)O/N=C(\N)c2cccnc2)c1 | 16* | 34 | -4% | -6% | 0% | 4%
SMILES | Cycloheximide cs | Shiga inhibitor | LmPK inhibitor | RE007 growth inh | TbPYK inhibitor | FBPA Giardia inh
COc1cccc(/C=N/NC(=O)C(=O)N2CCCCCC2)c1O | 21* | 15 | -14% | 0% | -10% | .
COc1ccc(-c2cc(C(=O)NC3CCCC3)no2)cc1OC | 24* | 26* | 5% | 1% | -4% | -3%
Cc1cc(-n2c(C)cc(C(=O)CSc3nnnn3-c3ccccc3)c2C)no1 | 5 | 8 | 1% | 40% | 0% | 3%
O=C(CCCCn1c(=O)c2ccccc2n(CC(=O)Nc2ccccc2)c1=O)NCc1ccccc1Cl | . | . | . | . | -4% | .
COC(C(=O)N/N=C(\C)c1ccc(C)cc1)c1ccccc1 (centres undefined) | 11* | 19 | -2% | -5% | -4% | 10%
CCCCOc1ncnc2c1[nH]c1ccc(C)cc12 | 43* | 106* | 3% | 4% | -3% | 4%
